From PubChem BioAssay come the findings set out here.

Experiment [1] in a line: viability rescue of complex I mutant cybrids, primary screen, cell-based, galactose medium, ATP luminescence (AID 1645843;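 active means z-score of at least 1.8 in each of two replicates, scored against plate mean and spread of sample wells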;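 further: positive z means more ATP and so rescue of galactose-driven cybrid death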). To be noted: complex I mutant cybrid cells, 72 h, hits give high values.
Experiment [2] in a line: circadian clock period modulators, cell-based, LOPAC library, luminescence reporter (AID 2774).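 Further: values are relative to mean of DMSO wells on each plate.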 The note with it: circadian reporter cells, at 7 µM, actives lie on both sides.
Experiment [3] in a line: antimalarial activity against Dd2 strain (AID 2302;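 active means growth inhibition above 50% at the single 2 µM test dose, taken to imply half-maximal potency below 2 µM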;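 further: 0% = DMSO untreated growth and 100% = chloroquine plus artemisinin killed control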). To be noted: P. falciparum Dd2 in RBCs, LDH growth readout, 72 h; at 2 µM; hits give high values.
The nature of experiment [4]: HepG2 cytotoxicity, primary screen, cytotoxicity control for P. falciparum antimalarial project, cell-based, ATP luminescence (AID 2303;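 active means inhibition above 50%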;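 further: 0% = DMSO wells and 100% = digitonin-killed cells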). The note with it: HepG2 viability, 24-48 h, at 10 µM, hits give high values.
Experiment [5] has as its target L-lactate dehydrogenase (Plasmodium falciparum (isolate CDC / Honduras)) (UniProt Q27743). The experiment is described as follows: PfLDH activity inhibition – cell lysate, 3D7 strain, counter-screen for P. falciparum growth inhibition project (AID 2304).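 Further: 0% = vehicle and 100% = reference inhibitor.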 To be noted: P. falciparum 3D7 crude extract, LDH APAD/NBT absorbance; at 2 µM; hits give high values.
The nature of experiment [6]: inhibition of 3D7 malaria parasite growth – strain 3D7 (AID 2306).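 Further: 0% = DMSO wells and 100% = chloroquine plus artemisinin control wells.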 The note with it: P. falciparum 3D7 erythrocytic growth, LDH absorbance, 72 h; at 2 µM; hits give high values.

SMILES strings stand for the structures. Unmarked numbers belong to inactive results. Active and inactive are the calls of the source. Unless noted, how the calls were made is not given here.

Chain of L-lactate dehydrogenase (Plasmodium falciparum (isolate CDC / Honduras)) (Q27743 whole entry, looked up): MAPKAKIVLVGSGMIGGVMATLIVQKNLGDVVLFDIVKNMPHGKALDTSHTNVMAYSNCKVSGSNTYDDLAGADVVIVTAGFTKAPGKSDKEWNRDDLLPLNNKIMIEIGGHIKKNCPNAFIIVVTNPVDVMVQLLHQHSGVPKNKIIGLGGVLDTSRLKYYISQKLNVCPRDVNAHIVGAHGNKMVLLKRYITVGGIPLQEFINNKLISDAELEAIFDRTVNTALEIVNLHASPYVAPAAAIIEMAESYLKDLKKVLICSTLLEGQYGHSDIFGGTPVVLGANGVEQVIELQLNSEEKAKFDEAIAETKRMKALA

Consider `CCCOC1CCCN(C2CCN(C)CC2)C1` (stereo not given), for which the z-score in experiment [1] was -0.46.
`C=CCN1CCC2(C)c3cc(O)ccc3CC1[C@@H]2C` (stereo not given in full): the period change in experiment [2] is -0.025 h.
As for `CC1(C)C(C(=O)N2CCC(n3cc(C4CC4)nn3)CC2)C1(C)C`, the z-score in experiment [1] was -0.525.
Regarding `C[C@]12CC[C@@H](O)CC1CC[C@@H]1[C@@H]2CC[C@]2(C)C(=O)CC[C@@H]12` (stereo not given in full), the period change in experiment [2] was 0.105 h.
`COC(=O)/C=C/c1ccc(CC(C)NCC(O)c2cccc(C(F)(F)F)c2)cc1` (stereo not given): the growth inhibition was 96% (active) in experiment [3] and 97% (active) in experiment [6]. Besides, the inhibition in experiment [4] is 16%; in experiment [5], 0%.
`COc1cc(CCN)ccc1O`: in experiment [2], the period change is -0.1 h.
With `CC1=C[C@@H]2c3cccc4[nH]cc(c34)C[C@H]2N(C)C1`, in experiment [2], the period change is 0.28 h.
